An excerpt weighted towards active compounds, which were near 7.5% of everything screened.
TSHR antag – Antagonists of the Thyroid Stimulating Hormone Receptor: HTS campaign. Thyrotropin receptor (Homo sapiens), P16473. TSHR-expressing cells, TSH-stimulated cAMP HTRF, 2 h; stronger effect = lower value. activity change, negative = inhibition, % at 11.5 µM. 330,000 compounds, 0.2% hits;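 active = activity change below a set negative limit, meaning inhibition stronger than a set level, cut at about -70% in these data; inconclusive = activity change between two set negative limits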
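Read-out is FRET at 665 nm (cryptate excitation 337 nm) from a cryptate-tagged anti-cAMP antibody, competed by cell cAMP against cAMP-d2. Compounds are tested on freshly harvested TSHR cells challenged with 4nM TSH (EC80) for 2 hours at 37 deg C.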
B2AR arrestin – qHTS assay of beta-arrestin-biased ligands of beta2-adrenergic receptor; Beta-2 adrenergic receptor (Homo sapiens), P07550; beta-arrestin recruitment to beta2AR, cell-based reporter; Potency, µM (titrated, usually from 46.1 µM), for the others: at the top dose activation, actives largely listed as activators; 330,000 compounds, 0.02% hits; AID 492947, 2010;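 note: potency is the fitted concentration of half-maximal effect; 0% = DMSO controls and full agonism = EC100 isoproterenol or metaproterenol; nearly all actives have a fitted effect of over 65% in size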
ELG1 repair inh – qHTS screen for small molecules that inhibit ELG1-dependent DNA repair in human embryonic kidney (HEK293T) cells expressing luciferase-tagged ELG1 | HEK293T ELG1-luciferase reporter, luminescence, 16 h; DNA damage induced by 5-fluorouridine | Potency, µM (top dose mostly 46.1 µM), without a hit: at the highest dose activity change, negative = inhibition, actives largely listed as inhibitors | 330,000 compounds, 2.3% hits; note: potency is the fitted concentration of half-maximal effect; nearly all actives have a fitted effect of over 55% in size
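5-Fluorouridine DNA damage + compound/DMSO, 2,000 cells/well, 16 h, 37 °C/5% CO2. ONE-Glo, 30 min RT, luminescence. Readout = decrease in reporter signal.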
RORg inh – qHTS for inhibitors of ROR gamma transcriptional activity; Nuclear receptor ROR-gamma (Mus musculus), P51450; Drosophila S2 Gal4-RORgamma UAS-luciferase reporter, 20 h; Potency, µM (highest dose often 53.6 µM), for inactives: top-dose activity change, negative = inhibition, usual class: inhibitors; 310,000 compounds, 5.4% hits; AID 2551, 2010; note: potency is the fitted concentration of half-maximal effect; nearly all actives have a fitted effect of over 60% in size
Target sequence (P51450 whole entry, looked up, the tested form may be a part): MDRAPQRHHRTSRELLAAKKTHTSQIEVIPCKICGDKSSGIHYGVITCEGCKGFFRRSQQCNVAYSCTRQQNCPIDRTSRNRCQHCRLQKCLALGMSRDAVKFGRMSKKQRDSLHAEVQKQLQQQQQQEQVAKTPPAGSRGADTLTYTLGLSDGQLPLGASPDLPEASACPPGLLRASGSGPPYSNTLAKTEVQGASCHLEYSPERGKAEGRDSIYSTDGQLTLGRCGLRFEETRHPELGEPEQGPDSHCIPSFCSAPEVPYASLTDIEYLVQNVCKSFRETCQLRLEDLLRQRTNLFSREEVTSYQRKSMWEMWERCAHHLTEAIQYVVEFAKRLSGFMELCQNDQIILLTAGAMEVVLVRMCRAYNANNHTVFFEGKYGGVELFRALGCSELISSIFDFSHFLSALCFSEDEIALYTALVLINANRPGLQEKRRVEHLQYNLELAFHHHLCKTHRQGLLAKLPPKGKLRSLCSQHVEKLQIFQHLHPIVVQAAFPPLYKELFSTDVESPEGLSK
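Luciferase reporter read in Schneider cells carrying Gal4-RORγ (mouse) and UAS-Photinus luciferase; cells given compound 1 h before 700 uM copper sulfate induction, then incubated 20 h at ambient temperature.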
VP16 counter – VP16 counterscreen qHTS for inhibitors of ROR gamma transcriptional activity. AID 2546, 2010. 310,000 compounds, 3.5% hits. Drosophila S2 Gal4-VP16 UAS-luciferase, luminescence, 20 h. Potency, µM (top dose mostly 53.6 µM), for the others: at the highest dose activity, negative = inhibition, most hits filed as inhibitors;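 note: Gal4-VP16 expression switched on by copper sulfate through the metallothionein promoter; potency is the fitted concentration of half-maximal effect; nearly all actives have a fitted effect of over 50% in size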
The depositor's hits bear a star; [ ] = remark or other dose. Unless noted, calls come from the whole dose curve; as a rule, active = well fitted curve in the direction sought with a large enough effect; inconclusive = small, poorly fitted or top-dose-only effect, or another doubt; inactive = no such curve, though single readings can be large; an effect the other way counts as inactive or inconclusive. Unless noted, % is set by controls: 0 for no effect and ±100 for the full control effect.

For COCCN(Cc1cc2cc(C)ccc2n2nnnc12)C(=S)Nc1ccc(C)cc1 the results were TSHR antag 3.7, B2AR arrestin 0.0%, ELG1 repair inh 16.4µM*, RORg inh -18.7% and VP16 counter -2.6%[10 µM].
Screening CC(C)(C)C1=CC(=O)C(=O)C(C(C)(C)C)=C1 returned TSHR antag 5.5, B2AR arrestin 5.2%, ELG1 repair inh inconclusive, RORg inh 10µM* and VP16 counter 12.6µM*.
`CC(C)C1CCC(C(=O)NC(Cc2ccccc2)C(=O)O)CC1` (stereo not given) gave RORg inh 32.6% and VP16 counter -4.7%.
O=C(Nc1nc2ccccc2[nH]1)c1ccc(Cl)c(S(=O)(=O)N2CCCC2)c1 was read as TSHR antag -27.1, B2AR arrestin 0.4%, ELG1 repair inh inconclusive, RORg inh 6.31µM* and VP16 counter 8.91µM*.
For COc1cc(Cl)c(S(=O)(=O)NCc2ccccn2)cc1Cl the results were TSHR antag 3.2, B2AR arrestin 0.0%, ELG1 repair inh 0.1%, RORg inh 11.2µM* and VP16 counter -10.3%.
S=C(S)O[C@@H]1C[C@@H]2C[C@H]1[C@@H]1CCC[C@H]21 was read as RORg inh 0.562µM* and VP16 counter 1µM*.
For COc1ccc2c(c1)CCC/C2=N\NC(=O)c1ccoc1C the results were TSHR antag -0.7, B2AR arrestin -0.6%, ELG1 repair inh inconclusive, RORg inh 39.8µM* and VP16 counter inconclusive.
`COc1ccc(C(=O)Nc2nnc(C3=COCCO3)o2)cc1OC` gave TSHR antag -10.4, B2AR arrestin -0.8%, ELG1 repair inh 3.8%, RORg inh 1.58µM* and VP16 counter 1.78µM*.
`CCn1c(N2CCN(S(=O)(=O)c3ccc(Cl)cc3)CC2)nc2ccccc21` gave TSHR antag -15.8, B2AR arrestin -0.1%, ELG1 repair inh 14.6µM*, RORg inh inconclusive and VP16 counter inconclusive.
For c1ccc(NC2=Nc3cccc4cccc2c34)cc1 the results were TSHR antag -9.1, B2AR arrestin -0.3%, ELG1 repair inh inconclusive, RORg inh inconclusive and VP16 counter inconclusive.
For COc1ccc(C(=O)C(Sc2nnc(C)c(=O)[nH]2)c2ccc(OC)cc2)cc1 (stereo not given) the results were TSHR antag -1.5, B2AR arrestin 0.3%, ELG1 repair inh -0.3%, RORg inh -2.0% and VP16 counter 3.6%.
For COc1ccccc1NC(=S)NC(=O)C1CC1 the results were TSHR antag -10.3, B2AR arrestin 0.4%, ELG1 repair inh -8.0%, RORg inh 12.6µM* and VP16 counter inconclusive.
`O=c1[nH]c(=O)n(Cc2ccco2)c2c1C(C(F)(F)F)(C(F)(F)F)N=C(CCC1CCCCC1)N2` gave TSHR antag -3.0, B2AR arrestin -0.2%, ELG1 repair inh inconclusive, RORg inh -7.4% and VP16 counter inconclusive.
Screening Cc1ccc(O)c(N=NC2=C(O)CC(C)(C)CC2=O)c1 returned TSHR antag -1.1, B2AR arrestin 0.0%, ELG1 repair inh inconclusive, RORg inh 7.94µM* and VP16 counter 8.91µM*.
For Cc1ccc(NC(=S)Nc2ccc(F)cc2)c(C)c1 the results were TSHR antag -0.7, B2AR arrestin -0.1%, ELG1 repair inh -17.5%, RORg inh 11.2µM* and VP16 counter inconclusive.
Screening Cc1ccc(CNC(=O)CN(C(=O)C2(C)CC(=O)N=C3C=CC=CN32)c2ccccc2F)cc1 (stereo not given) returned TSHR antag 2.5, B2AR arrestin 0.2%, ELG1 repair inh 5.0%, RORg inh -0.3% and VP16 counter 4.5%.
Screening FC(F)(F)c1cc(Sc2ccccc2)nc(-c2ccccn2)n1 returned TSHR antag 0.8, B2AR arrestin -0.2%, ELG1 repair inh 17.6%, RORg inh 11.2µM* and VP16 counter inconclusive.
Screening COc1cccc(-c2nc(-c3ccccn3)no2)c1 returned TSHR antag -7.1, B2AR arrestin -1.1%, ELG1 repair inh inconclusive, RORg inh inconclusive and VP16 counter 4.47µM*.
`COc1cc2cnc(-c3ccccc3)c(-c3cccc(C(F)(F)F)c3)c2cc1OC` gave TSHR antag -22.8, B2AR arrestin 0.0% and ELG1 repair inh 13µM*.
Screening CC(=O)O[C@@H](C)C#C[Si](C)(C)c1ccccc1 returned RORg inh inconclusive and VP16 counter 0.0%.
Screening CCc1ccc(C2CC(c3ccccc3)n3ncnc3N2)cc1 (stereo not given) returned TSHR antag 2.7, B2AR arrestin 0.3%, ELG1 repair inh 12.0%, RORg inh 17.8µM* and VP16 counter -4.0%.
COc1cccc(OC)c1C(=O)Nc1sc2c(c1C#N)CCC2 was read as TSHR antag -118.4*, B2AR arrestin -0.6%, ELG1 repair inh -12.1%, RORg inh -0.4% and VP16 counter -10.7%.
CC(C)[C@@H](CC(=O)N[C@@H]1CCCC[C@H]1C(=O)N[C@H](CC(=O)N[C@@H](CCC(=O)O)CC(=O)O)Cc1ccccc1)NC(=O)C[C@H](Cc1c[nH]c2ccccc12)NC(=O)[C@@H]1CNCC[C@H]1N was read as RORg inh -10.0% and VP16 counter -2.9%.
Screening O=C(/C=C/c1ccc(F)cc1)NC(=S)NNC(=O)[C@H]1C[C@@H]1c1ccccc1 returned TSHR antag -13.3, B2AR arrestin -1.0%, ELG1 repair inh inconclusive, RORg inh inconclusive and VP16 counter -7.5%.
For COc1ccc(/C=N/NC(=O)CSCC(=O)Nc2ccccc2)cc1OC the results were TSHR antag 1.4, B2AR arrestin 0.0%, ELG1 repair inh -19.5%, RORg inh 14.9% and VP16 counter -4.7%.

Screening results as filed in PubChem BioAssay.
